D1 potentiator = Potentiators of Human D1 Dopamine Receptor: qHTS. HEK293 TREx D1 cells, calcium flux, dopamine EC20 potentiation. D(1A) dopamine receptor (Homo sapiens), P21728. AID 504651, 2011. potentiation, % at 10 µM. 360,000 tested, 0.036% active; in the data active means potentiation above about 30%; further: 0% is about no effect
D1 agonist = Allosteric Agonists of the Human D1 Dopamine Receptor: qHTS | activation, % at 2 µM | HEK293 T-REx D1 cells, calcium flux, agonist mode | 360,000 tested, 1% active | AID 504660, 2011 | D(1A) dopamine receptor (Homo sapiens), P21728; in the data active means activation above about 30%; further: 0% is about no effect
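Agonism was scored from calcium flux recorded over 180 s (1 read/s) after pintool compound addition, following a 10-cycle baseline. Cells were inducible force-coupled HEK293 TREx D1, plated overnight at 30 C and loaded with no-wash calcium dye.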
DRD3 agonist = qHTS of D3 Dopamine Receptor Agonist: qHTS; AID 652048, 2013; 410,000 tested, 0.58% active; D(3) dopamine receptor (Homo sapiens), P35462; D3R DiscoveRx beta-arrestin cells, luminescence, 90 min; max activation, %; in the data active means max activation above about 30%; further: 0% is about no effect
Target sequence (P35462 whole entry, looked up): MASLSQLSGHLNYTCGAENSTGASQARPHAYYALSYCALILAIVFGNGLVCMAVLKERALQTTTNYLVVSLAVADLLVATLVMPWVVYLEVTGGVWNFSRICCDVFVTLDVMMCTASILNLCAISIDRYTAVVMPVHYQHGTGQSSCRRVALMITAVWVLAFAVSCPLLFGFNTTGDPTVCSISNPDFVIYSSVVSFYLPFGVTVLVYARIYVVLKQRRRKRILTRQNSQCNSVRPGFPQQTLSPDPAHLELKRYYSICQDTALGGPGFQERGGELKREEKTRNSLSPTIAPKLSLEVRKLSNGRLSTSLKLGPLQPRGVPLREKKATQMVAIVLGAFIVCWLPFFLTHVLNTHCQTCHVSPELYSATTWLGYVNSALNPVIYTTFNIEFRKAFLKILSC
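Agonist-mode cell screen: cells plated at 1500/well and incubated overnight at 37 °C, then exposed to library compounds for 90 min at 37 °C. Detection reagent was added for 30–60 min at room temperature, and luminescence was read.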
D3 antag = qHTS of D3 Dopamine Receptor Antagonist: qHTS | 360,000 tested, 2.5% active | AID 652054, 2013 | max response, negative = inhibition, % | D3R cells, DiscoveRx beta-arrestin luminescence, antagonist mode; active compounds read low; in the data active means max response below about -50%; inconclusive means no clear call, values can overlap the other calls; further: on the % scale 0 is the no-effect control and ±100 the full control effect
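Cells expressing the human receptor were seeded at 1500 cells/well, incubated overnight at 37 degrees C in 5% CO2, then exposed to library compounds with dopamine controls for 90 minutes at 37 degrees C before luminescent detection.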
D1 antagonist = Antagonist of Human D 1 Dopamine Receptor: qHTS. D(1A) dopamine receptor (Homo sapiens), P21728. HEK293 TREx D1 cells, calcium flux, dopamine EC80; active compounds read low. activity change, negative = inhibition, % at 10 µM. 360,000 tested, 3.2% active; in the data active means activity change below about -30%; further: on the % scale 0 is the no-effect control and ±100 the full control effect
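Cells carrying a force-coupled, tetracycline-inducible human D1 receptor report calcium flux. Each well gets a 10 s baseline, compound with 180 s monitoring, then an EC80 dopamine stimulus with a second 180 s kinetic read.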
Numbers without * were called inactive; ? = inconclusive; · = no result shown. Only some compounds are listed: those with a hit (about 6% of all), similar ones and a draw of the others.

SMILES	D1 potentiator	D1 agonist	DRD3 agonist	D3 antag	D1 antagonist
CCN(CC)c1ccc(NC(=O)c2ccco2)c(C)c1	4	-2	-23	-18	-14
Cc1nn(CCc2nn[nH]n2)c2nc(-c3ccc(C4CCCCC4)cc3)cc(C(F)(F)F)c12	-6	9	17	14	-46*
Cc1nc(-c2ccccc2)sc1-c1ccc(SCC(=O)Nc2ccccc2)nn1	-5	0	2	·	-2
O=S1(=O)[C@H]2C[C@H](CO)O[C@@]2(CO)CN1Cc1ccc(-c2ccc(F)cc2)cc1	·	·	31*	-20	·
O=C1CC(c2ccccc2)Sc2ccccc2N1Cc1ccccc1F (configuration not stated)	-6	4	7	·	7
O=c1n(CCCN2CCN(c3cccc(Cl)c3)CC2)nc2ccccn12	-5	0	-72	-93*	7
O=C(NNc1c(Cl)cccc1Cl)c1c(F)cccc1Cl	-7	2	5	-8	-35*
CCOc1ccc(CCNC(=O)Cn2ncc3c(=O)oc4ccc(C)cc4c32)cc1	0	1	8	·	-10
COc1cc(OCc2ccccc2)c(OC)c(OCc2ccccc2)c1	·	·	40*	28	·
CCOc1ccc2nc(N3CCC(C(=O)Nc4c(C)cccc4C)CC3)sc2c1	-2	-1	4	·	-56*
CCOC(=O)CSc1nc(-c2ccccc2)nc2ccc(C)cc12	-3	5	2	20	-35*
CC(=O)c1ccc(OCC(O)CN2CCc3ccccc3C2)cc1 (configuration not stated)	11	4	-17	-84*	1
CC(C)CC(NC(=O)C1CCC(C)CC1)C(=O)Nc1cccnc1 (configuration not stated)	-3	0	-1	-23	-35*
Cc1cccc(/C=N/NC(=O)c2cccc([N+](=O)[O-])c2)n1	-6	2	-23	-50*	-3
COC(=O)C1=NN(c2ccc(Cl)cc2)C2C(=O)N(c3ccccc3OC)C(=O)C12 (configuration not stated)	-3	1	1	-29	3
CCOC(=O)C1CCN(Cc2cccc(OCc3ccccc3)c2)CC1	-4	1	3	-66*	6
CCN(CC)c1ccc2cc(C(=O)NCc3ccc(F)cc3)c(=N)oc2c1	-11	170*	·	·	-29
CC1CN(C(=O)COC(=O)CSc2ccc(C(N)=O)cc2[N+](=O)[O-])CC(C)O1 (configuration not stated)	8	2	12	-1	4
O=C(NCc1cccnc1)c1cc(C2CCCN(C(=O)c3cccs3)C2)on1 (configuration not stated)	·	·	-22	-123*	·
COc1cccc(NC(=O)CCc2nnc3n(CC(C)C)c(=O)c4ccccc4n23)c1	-3	-1	19	·	7
Cc1c(C)c2c(c(C)c1OC(=O)CCC(=O)OCCO)CC[C@@](C)(CCC[C@H](C)CCC[C@H](C)CCCC(C)C)O2	·	·	-18	·	·
COc1ccc(/C=N/NC(=O)c2nc(-c3ccccc3)cc(-c3ccccc3)n2)cc1OC	0	1	-5	19	-13
N#Cc1c(NC(=O)c2ccc([N+](=O)[O-])o2)sc2c1CCC2	-4	17	-33	-63*	-7
Cc1cc2cc(C(c3nnnn3C3CCCC3)N(Cc3cccnc3)Cc3ccco3)c(=O)[nH]c2cc1C (configuration not stated)	0	3	-7	-25	-39*
Cc1ccccc1C(=O)NCC(=O)NNC(=O)CCN1CCN(c2ccccc2)CC1	-4	2	32*	-3	-27
SMILES	D1 potentiator	D1 agonist	DRD3 agonist	D3 antag	D1 antagonist
CCOC(=O)c1c(S(=O)(=O)N2CCCC(C(=O)Nc3ccc(C)cc3C)C2)c(C)n(CC)c1C (configuration not stated)	-2	1	-3	·	2
COc1cc(OC)cc(C(=O)N2CC(=O)Nc3ccc(Cl)cc3C2c2ccccc2)c1 (configuration not stated)	3	-2	4	·	7
CC(=O)Nc1ccc(S(=O)(=O)N(C)CC(=O)N(C)Cc2sccc2C)cc1	-9	1	-6	11	-32*
CC(=O)Nc1sc(/C(C#N)=C\c2cccc(Cl)c2)nc1-c1ccc(C)cc1	-6	244*	-6	2	-45*
COc1ccc(CC(=O)NC(C)c2nnc(SCC(=O)c3ccc(Br)cc3)n2C)cc1 (configuration not stated)	-11	-1	10	-56*	13
CC(=O)COc1ccc2c(-c3cccc([N+](=O)[O-])c3)cc(=O)oc2c1	-1	0	0	-4	2
Cc1nc(CC(=O)Nc2ccc(C(N)=O)cc2)cs1	-1	-1	0	·	-3
Cc1nonc1NC(=O)CSc1nc2c(C)cccc2cc1C#N	-5	43*	2	12	-8
COc1ccc(C(=O)CC(=O)c2ccc(F)cc2)cc1	·	·	-15	-4	·
COc1ccccc1C(=O)n1nc(-c2ccco2)nc1SC	-11	2	0	-6	-34*
COc1ccccc1N1CCN(CC(=O)N2CCCC2)CC1	0	2	-9	-14	-8
COc1ccccc1NC(=O)CSc1nnc(-c2ccc(C)cc2)o1	-10	1	-2	-22	-82*
COc1ccc(N2CCN(C(=O)c3cc4c(=O)n(Cc5cccs5)ccc4nc3C)CC2)cc1	-3	-2	-10	·	6
Cc1ccc(NC(=O)c2cc(-c3cc(Cl)ccc3O)n[nH]2)cc1C	-8	1	3	46	6
CCOC(=O)c1ccc(NC(=O)c2noc3c2CCCC3)cc1	-4	10	-9	·	-3
CCOC(=O)c1[nH]c(C)c(CCC(=O)Nc2ccccc2C(=O)OC)c1C	-3	6	-2	·	-7
CC(CC(=O)Nc1cccnc1)c1ccccc1 (configuration not stated)	-3	1	42*	-11	0
O=C(c1ccco1)N1CCN(CCCCOc2cccc3ccccc23)CC1	-2	2	38*	?	-20
CS(=O)(=O)c1nc(S(=O)(=O)c2ccc(Cl)cc2)c(N2CCN(CCO)CC2)s1	3	0	-6	-13	4
COc1ccc2c(c1)CCc1c(C(=O)Nc3c(C)nn(Cc4ccc(C)cc4)c3C)noc1-2	0	14	8	·	-18
O=C(Nc1ncc(Cc2ccc(SC(F)F)cc2)s1)c1ccc(OC(F)F)cc1	-7	35*	1	11	-16
O=C(Cn1c(=O)n(-c2ccccc2Cl)c(=O)c2sc3ccccc3c21)NC1CCCC1	0	1	8	·	-5

Screens deposited in PubChem BioAssay by National Center for Advancing Translational Sciences (NCATS).
